“And” between values parts separate entries of the source, which are not always exact repeats. Identical values can stand only once. Out of some 16,000 compounds screened, about 5,800 (36%) were called active. Not shown: some 23% with an inconclusive outcome. The call rests on the fitted dose curve; in most records, active means well fitted curve in the direction sought with a large enough effect; inconclusive means small, poorly fitted or top-dose-only effect, or effect the other way; inactive means no such curve, though single readings can be large or run the other way. The list shows a part of the results.
What follows are molecules tested against Cytochrome P450 2C19 (Homo sapiens) (UniProt P33261) (assay: Cytochrome panel assay with activity outcomes). Conditions: recombinant CYP, pro-luciferin dealkylation, luminescence, p450-cyp2c19; series mostly up to 57.1 µM.
Cytochrome P450 2C19 (Homo sapiens), sequence (P33261 whole entry, looked up): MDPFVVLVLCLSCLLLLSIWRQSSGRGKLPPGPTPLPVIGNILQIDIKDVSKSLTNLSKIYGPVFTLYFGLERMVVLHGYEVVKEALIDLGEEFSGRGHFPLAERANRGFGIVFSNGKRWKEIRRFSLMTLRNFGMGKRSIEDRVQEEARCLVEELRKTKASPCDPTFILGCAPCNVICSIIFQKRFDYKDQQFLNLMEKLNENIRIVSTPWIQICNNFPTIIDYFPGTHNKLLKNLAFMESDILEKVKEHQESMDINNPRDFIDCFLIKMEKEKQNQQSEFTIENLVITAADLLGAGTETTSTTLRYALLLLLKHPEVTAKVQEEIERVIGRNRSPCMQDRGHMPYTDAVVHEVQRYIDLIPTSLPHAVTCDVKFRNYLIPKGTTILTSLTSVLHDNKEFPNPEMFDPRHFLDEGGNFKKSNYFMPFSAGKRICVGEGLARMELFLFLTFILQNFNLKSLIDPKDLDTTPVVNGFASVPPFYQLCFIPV
With CC(C)CCN1C(=O)c2ccc(-c3nc4ccccc4c(=O)o3)cc2C1=O the AC50 was 14.1 µM (active). CCN1CCN(c2nn3c(=O)c4ccccc4nc3c3ccccc23)CC1 was tested, and the AC50 was “inactive”. In the case of CC1CCN(CC[C@@H]2CCCN2S(=O)(=O)c2cccc(O)c2)CC1, the AC50 was “inactive”. In the case of Cc1nn(-c2ccccc2)c(Cl)c1/C=N/NC(=O)c1ccco1, the AC50 was 15.8 µM (active). CCCC[C@H](CC)CN1CN(C[C@@H](CC)CCCC)CC(C)(N)C1 was tested, and the activity, negative = inhibition was -6.91% [at 25.6 µM] (inactive). In the case of O=C(NCCN1CCOCC1)c1nn2c(c1Cl)NC(c1ccccc1)CC2C(F)(F)F (centres undefined), the AC50 was “inactive”. Fc1ccc(CN(C2=NCCN2)c2c(Cl)cccc2Cl)cc1 was tested, and the AC50 was “inactive”. In the case of O=S(=O)(c1ccccc1)N1CCC2(CC1)CN(C(c1ccccc1)c1ccccc1)C2, the AC50 was “inactive”. Cc1ccccc1-c1nccc(NCc2cccs2)n1 was tested, and the AC50 was 3.98 µM (active). In the case of CCN(CC)c1ccc(NC(=O)c2cnn(CC)c2)cc1, the AC50 was 28.2 µM (active). For O=S(=O)(c1ccccc1)N1CCC2(CCCN(c3ccccn3)C2)CC1, the AC50 was 0.158 µM (active). For CO[C@@H]1COC(=O)C/C=C\[C@H](C)COC(=O)[C@H](C)NC(=O)C/C=C\[C@H]1C, the activity, negative = inhibition was -28.2% [at 11.4 µM] (inactive). With NS(=O)(=O)c1cccc2c1c([N+](=O)[O-])cc1[nH]c(=O)c(=O)[nH]c12 the AC50 was “inactive”. In the case of CCOC(=O)c1cccc2c1-c1ccccc1/C2=N/O, the AC50 was 7.94 µM (active). CCN(CC)CCCNC(=O)CC1Sc2ccccc2NC1=O (centres undefined) was tested, and the AC50 was “inactive”. In the case of CO[C@]1(C2=NCCN2)COc2ccccc2O1, the AC50 was “inactive”. COc1ccc(C(=O)N2CCC3(CC2)CN(c2ccncc2)C3)cc1 was tested, and the AC50 was “inactive”. For COc1ccc(C(=O)NNC(=O)CSc2nnc(COc3ccc4ccccc4c3)n2C)cc1, the AC50 was “inactive”. In the case of Cc1noc(C)c1-c1nc(NC2CCNCC2)c2ccccc2n1, the AC50 was “inactive”. For Clc1ccccc1NN(Cc1ccncc1)c1ccccc1Cl, the AC50 was 1.26 µM (active). For Cc1ccc(-c2csc(C(C#N)=C3CCCC3)n2)cc1, the AC50 was 2.24 µM (active). Cn1cccc1C(=O)N1CCC2(CC1)CCN(C(c1ccccc1)c1ccccc1)CC2 was tested, and the AC50 was “inactive”. For O=C(CC(c1ccccc1)c1ccccc1)NCC1CCCO1 (centres undefined), the AC50 was 14.1 µM (active). In the case of CCN1C(=O)[C@H]2[C@H]3[C@H](O)[C@H](O)C/C(=N/O[C@@H](C)c4cn([C@H](CO)Cc5ccccc5)nn4)[C@@H]3CC[C@@H]2C1=O, the activity, negative = inhibition was 4.85% [at 11.4 µM] (inactive) and 16% [at 11.4 µM] (inactive).
On the % scale 0 is the no-effect control and ±100 the full control effect.
